# D2 ag-1: HTS Assay for Allosteric Agonists of the Human D2 Dopamine Receptor: Primary Screen for Agonists. D(2) dopamine receptor (Homo sapiens), P14416. HEK293 T-REx D2 cells, calcium flux agonist mode. activation, % at 2 µM. 0.53% of 340,000 active. AID 485358, 2010;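 active = activation over 3 SD above normal in the single-dose calcium agonist read, cut at about 30% in these data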; note: 0% is about no effect
# Target sequence (P14416 whole entry, looked up): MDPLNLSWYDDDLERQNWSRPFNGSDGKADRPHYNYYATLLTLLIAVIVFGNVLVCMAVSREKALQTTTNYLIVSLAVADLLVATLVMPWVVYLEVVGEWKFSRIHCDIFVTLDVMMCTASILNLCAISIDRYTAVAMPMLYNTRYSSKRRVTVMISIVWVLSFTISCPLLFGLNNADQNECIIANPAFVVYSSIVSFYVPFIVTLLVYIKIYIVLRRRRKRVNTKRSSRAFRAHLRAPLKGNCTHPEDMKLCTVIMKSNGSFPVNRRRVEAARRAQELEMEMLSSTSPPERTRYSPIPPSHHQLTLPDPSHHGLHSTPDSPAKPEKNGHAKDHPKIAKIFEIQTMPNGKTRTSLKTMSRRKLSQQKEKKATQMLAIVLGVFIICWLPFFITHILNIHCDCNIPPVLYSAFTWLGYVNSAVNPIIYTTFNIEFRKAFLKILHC
#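 Tetracycline-induced HEK293 T-REx cells with force-coupled D2 receptor, plated overnight at 30 C, loaded with no-wash calcium dye. After a 10 s baseline, compound was pin-added and calcium flux read kinetically for 180 s; calcium rises flagged agonists.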
# D2 antagonist: HTS Assay for Allosteric Antagonists of the Human D2 Dopamine Receptor: Primary Screen for Antagonists; inhibition, % at 10 µM; HEK293 TREx D2 cells, calcium flux, dopamine EC80; 2% of 340,000 active; D(2) dopamine receptor (Homo sapiens), P14416; in the data active = inhibition above about 30%; inactive = below that, where a call was filed; note: 0% is about no effect
#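 Measurement of antagonist activity uses fluorescent calcium dye in inducible HEK293 T-REx D2 cells: 10 s baseline, compound addition with 180 s read, EC80 dopamine addition with a further 180 s read.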
# D2 PAM-1: Beta-Arrestin HTS for Positive Allosteric Modulators of the Human D2 Dopamine Receptor: Potentiators. D(2) dopamine receptor (Homo sapiens), P14416. DiscoveRx D2 beta-arrestin cells, luminescence, 90 min; 100% = 57 uM dopamine signal. potentiation, % (no concentration beside the values). 0.23% of 360,000 active. AID 624464, 2012; in the data active = potentiation above about 50%; inconclusive = mostly about 30% to 49%
#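 PathHunter D2 cells, attached overnight at 37 deg C, received compound in DMSO plus dopamine at EC20 (50 nM final) for 90 min at 37 deg C. Beta-arrestin recruitment was read as luminescence after 1 h with detection reagent at ambient temperature.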
# D2 PAM-2: HTS Assay for Positive Allosteric Modulators of the Human D2 Dopamine Receptor: Primary Screen for Potentiators; D(2) dopamine receptor (Homo sapiens), P14416; HEK293 T-REx D2, calcium flux, EC20 dopamine potentiation; potentiation, % at 10 µM; 0.34% of 340,000 active; AID 485347, 2010;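 active = potentiation over 3 SD above the plate norm, cut at about 30% in these data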; note: 0% is about no effect
#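 Tetracycline-induced Hek293 Trex D2 cells, force-coupled to calcium, loaded with no-wash calcium dye. Compound added with 180 s kinetic read for agonism, then EC20 dopamine and a further 180 s read for potentiation.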
# D2 ag-2: Beta-Arrestin HTS for Positive Allosteric Modulators of the Human D2 Dopamine Receptor: Agonists; D(2) dopamine receptor (Homo sapiens), P14416; DiscoveRx PathHunter D2 beta-arrestin, luminescence, 90 min; 100% = 57 uM dopamine signal; activation, % (no concentration beside the values); 0.084% of 360,000 active; AID 624465, 2012; in the data active = activation above about 40%; inconclusive = between about 15% and that limit
#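 Agonist mode: compounds alone added to overnight-plated D2 PathHunter cells for 90 min at 37 C, with 57 uM final dopamine (EC100) defining full response. Beta-arrestin recruitment detected by chemiluminescent reagent, read after 1 h at ambient temperature.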
# * = called active by the depositor; ? = inconclusive; nt = no result given; ! = repeats disagree. A selection: hits, their analogues and other compounds. The true share with any hit is near 2.4%.
SMILES,D2 ag-1,D2 antagonist,D2 PAM-1,D2 PAM-2,D2 ag-2
COc1ccccc1C(=O)C1CCCN(C(=O)c2ccco2)C1 (stereo unspecified),0,14,-7,-8,0
COc1cccc(Cn2cccc(NC(=O)NC3CCCCC3)c2=O)c1,0,29,-7,31*,0
COc1ccccc1C(=O)NC1CCCc2ccccc21 (stereo unspecified),2,8,-5,2,2
CCOc1ccc(C(=O)Nc2c3c(nn2C(C)(C)C)CSC3)cc1OCC,0,30*,-7,-7,-4
CCOC(=O)CNC(=O)Cn1cnc2sc(C)c(S(=O)(=O)N3CCOCC3)c2c1=O,1,8,-5,8,-7
O=S(=O)(c1ccc2ccccc2c1)N1CCOCC1,1,-4,-5,25,1
CN(Cc1ccccc1)C(=O)CC(=O)N(C)Cc1ccccc1,0,7,0,34*,1
COc1cc(OC)cc(C(=O)NC2CC(C)(C)NC(C)(C)C2)c1,-2,82*,-14,18,-1
CCNC(=O)N(C)c1c(CC)nc2ccc(C(=O)N3CCN(S(=O)(=O)CC)CC3)cn12,nt,nt,-14,nt,-4
CCOC(=O)C1=CCN(S(=O)(=O)c2ccc(C)cc2)[C@H]1c1ccccc1Cl,nt,nt,1,nt,1
Cc1c(Cl)cccc1NC(=O)Cc1ccc([N+](=O)[O-])cc1,0,45*,6,-7,3
CCc1nnc(NC(=O)CCC(=O)N2CCN(Cc3ccc(OC)c(F)c3)CC2)s1,0,-6,-8,0,-1
Cc1cc(=O)oc2cc(NC(=O)c3ccc(OC(F)F)cc3)ccc12,0,2,-6,3,-1
CC1=C(C)CC(C(=O)NCCc2ccccc2)C(C(=O)O)C1 (stereo unspecified),3,-1,14,-7,4
CCOC(=O)C1CCCN(CC(O)COc2ccccc2C(C)=O)C1 (stereo unspecified),-1,-9,-14,-22,-1
COc1cc(-c2cc(C(=O)Nc3c(Cl)cc(Cl)cc3Cl)c3ccccc3n2)cc(OC)c1OC,0,5,-14,7,-5
Cc1cc(C)cc(NC(=O)CSc2oc(-c3ccccc3)nc2S(=O)(=O)c2ccccc2)c1,0,nt,nt,-7,nt
COc1ccccc1OCC(=O)N(Cc1ccc(N(C)C)cc1)CC1CCCO1 (stereo unspecified),-1,nt,nt,-3,nt
CCOC(=O)c1c(C)[nH]c(CCC(=O)Nc2ccccc2C(=O)OC)c1C,0,nt,nt,-6,nt
COc1ccc(/C(N)=N/OC(=O)c2ccc3c(c2)OCO3)cc1OC,0,-10,84*,1,12
CC(=O)NC12CC3CC(C1)CC(C(=O)N1CCN(S(=O)(=O)c4ccccc4[N+](=O)[O-])CC1)(C3)C2,0,45*,-2,-15,-1
COc1ccc(NC(=O)c2c(-c3ccc(C)cc3)nnc3ccccc23)c(OC)c1,0,nt,nt,1,nt
Cc1ccccc1C(=O)NNC(=S)NC(=O)c1ccc(Cl)cc1Cl,46*,31*,-12,-15,-3
COc1ccc(Br)cc1CNC(=O)CN1C(=O)CSc2ccc(S(=O)(=O)N3CCOCC3)cc21,1,nt,nt,-13,nt
CC1(C(=O)NNC(=O)c2ccc([N+](=O)[O-])cc2)CC1(Br)Br (stereo unspecified),0,37*,-28,4,-5
SMILES,D2 ag-1,D2 antagonist,D2 PAM-1,D2 PAM-2,D2 ag-2
COC(=O)c1ccc(OCC(O)CN2C(=O)c3ccccc3C2=O)cc1 (stereo unspecified),38*,-4,-2,-17,1
COc1cccc(C(=O)C2CCCN(C/C=C/c3ccccc3OC)C2)c1 (stereo unspecified),-1,0,-2,-22,1
COc1c2c(cc3oc(=O)ccc13)OC(C)(C)C=C2,-3,33*,-2,4,4
Cc1ccc(C(=O)COC(=O)c2cccc(NC(=O)c3ccc([N+](=O)[O-])cc3[N+](=O)[O-])c2)cc1,0,11,122*,6,?
CC12C(=O)N(c3cccc4cccnc34)C(=O)C1C1C=CC2C1 (stereo unspecified),-1,-5,-3,-2,0
C/C=C(/C)C(=O)OC1CC(C)(C)C[C@H]2C3=CC[C@@H]4[C@@]5(C)CCC(O[C@@H]6O[C@@H](C(=O)O)[C@@H](O)C(O[C@@H]7OC[C@H](O)[C@@H](O)[C@@H]7O[C@@H]7OC(CO)C(O)[C@@H](O)[C@@H]7O)C6O[C@@H]6OC(CO)C(O)C(O)C6O)[C@@](C)(CO)[C@@H]5CC[C@]4(C)[C@]3(C)CC(O)[C@@]12CO (stereo partly specified),nt,nt,-21,nt,13
Cc1ccccc1NC(=O)c1ccc([N+](=O)[O-])o1,-1,-12,10,11,?
CC1=Nn2c(nc3sc4c(c3c2=O)CCCC4)SC1,0,55*,1,5,-6
Cc1ccc(SCC(=O)c2ccc(CC(=O)O)s2)cc1,0,7,1,-25,1
O=C1CN2C(=N1)N(Cc1ccccc1)c1ccccc12,1,71*,6,-13,0
Cc1ccc(Nc2nnc(SCC(=O)NC3CCS(=O)(=O)C3)s2)c(C)c1 (stereo unspecified),1,39*,-35,-8,-7
COc1ccccc1N1CCN(CC(O)COc2c(OC)cccc2OC)CC1 (stereo unspecified),15,123*,-13,-30,2
COc1ccc(C(CNC(=O)c2oc3ccccc3c2C)N2CCCC2)cc1 (stereo unspecified),1,76*,-35,-28,-4
COc1cccc(NC(=S)Nc2cc(C)cc(C)n2)c1,0,44*,-6,8,-2
CCc1[nH]nc2c1C(c1ccc(C)o1)C(C#N)=C(N)O2 (stereo unspecified),0,64*,11,-8,-2
CCN(CC)S(=O)(=O)c1cccc(C(=O)N/N=C2\CCCC(=O)C2)c1,4,17,-9,-3,-7
CCOc1ccccc1NC(=O)Nc1ccc2c(c1)OCO2,0,-4,-26,-10,-5
COc1cccc(-n2ccnc2SCC(=O)Nc2ccccc2)c1,0,50*,-32,-23,-4
COC(=O)c1ccc(CNC(=O)C(C)N=C2NS(=O)(=O)c3ccccc32)cc1 (stereo unspecified),0,44*,-38,-21,-3
O=C(CN1CCN(Cc2ccccc2)CC1)NCCNc1ccc([N+](=O)[O-])cn1,1,-8,-2,6,-4
CC(NC(=O)COC(=O)CSCc1ccccc1)c1ccccc1 (stereo unspecified),-1,2,-35,3,0
COc1ccc(-n2c(-c3ccc(Br)cc3)n[nH]c2=S)cc1,0,31*,-4,-8,-3
